# Bioassay records from PubChem BioAssay.
# A selection: hits, their analogues and other compounds. The true share with any hit is near 2.2%.
# HSP90 refold inh: HSP90 refolding inhibition in rabbit reticulocyte lysate; actives 0.91% (n = 290,000); luciferase refolding luminescence, 3 h; inhibition, % at 5.6 µM;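 active = inhibition above the screen-wide mean plus 3 SD, computed separately per campaign, cut at about 16% in these data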;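 also: 0% = DMSO wells and 100% = 60 µM geldanamycin wells; inhibitors lower the luminescence because luciferase stays unfolded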
# LGR2 inh: inhibitors of bursicon-induced Drosophila LGR2 receptor cAMP signaling; inhibition, % at 9.99 µM; actives 0.35% (n = 380,000); HEK293 LGR2, CRE-luciferase, bursicon-stimulated, 4 h;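 active = drop in luminescence signal, shown as inhibition above about 50% in the replicate tests, limit read from the data, passing the limit was not always enough; inconclusive = probably only some replicates passing the limit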;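 also: agonist challenge used bursicon conditioned medium at about half maximal strength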
# TWEAK Fn14 block: blocks TWEAK-Fn14 interaction in a reporter cell assay. TWEAK-stimulated Fn14 reporter cells, luciferase luminescence, 8 h. inhibition, % at 10 µM. actives 2% (n = 360,000). AID 1159606; in the data active = inhibition above about 50%
# TROY NFkB inh: blocks TROY-dependent signaling in reporter cells; Q293 LMP1-TROYcd NF-kB luciferase reporter, 4 h; inhibition, % at 10 µM; actives 0.98% (n = 360,000); AID 1347056;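 active = compounds whose plate-normalised and pattern-corrected inhibition of the luciferase reporter signal at the single screening dose is 50% or more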
# Numbers without * were called inactive; ? = inconclusive; · = no result given.
SMILES,HSP90 refold inh,LGR2 inh,TWEAK Fn14 block,TROY NFkB inh
CC1=C(C(=O)N(C(C)C)C(C)C)CC(CC(=O)NC2CC2)C(=O)N1CCCN1CCCC1=O (stereo not drawn),·,7,11,75*
O=C(Nc1nc2ccccc2[nH]1)C1CCCO1 (stereo not drawn),1,-24,-10,-39
CCn1c(=NC(=O)c2ccc(S(=O)(=O)N3CCOCC3)cc2)sc2cccc(OC)c21,3,·,60*,38
CC(C)c1nc(Cl)c(C#N)c2c1CCCC2,-4,-9,52*,1
CN1c2ccccc2C(C)(C)C12C=Nc1c(ccc3ccccc13)O2 (stereo not drawn),4,16,71*,70*
CSC(=Nc1ccccc1)N=C(SCc1ccccc1)N(C)C,·,76*,80*,45
Cn1c(/C=C/c2ccc(Cl)cc2Cl)c([N+](=O)[O-])c(=O)n(C)c1=O,8,56*,73*,9
O=C(C[C@@H]1C[C@@H]2c3cc(NC(=O)NC4CCCC4)ccc3O[C@@H]2[C@H](CO)O1)NCc1ccc2c(c1)OCO2,·,3,·,·
CC(C)NC(=O)N(C)C[C@H]1OCCCC[C@H](C)Oc2ccc(NC(=O)c3ccccc3)cc2C(=O)N([C@@H](C)CO)C[C@H]1C,·,-3,·,·
C[C@H](CO)N1C[C@H](C)[C@@H](CN(C)C(=O)Nc2ccccc2)Oc2ccc(NC(=O)NC3CCCCC3)cc2CC1=O,·,-8,·,·
C[C@H]1CCCCO[C@H](CN(C)S(=O)(=O)c2cn(C)cn2)[C@@H](C)CN([C@@H](C)CO)C(=O)c2cc(NC(=O)Nc3ccc(F)cc3)ccc2O1,·,-21,·,·
CCOC(=O)C1CCN(c2ccc(Cl)nn2)CC1,1,12,-3,8
CCCNC(=O)Nc1ccc2c(c1)C(=O)N(C)[C@@H]1CC[C@@H](CC(=O)NCCCN(C)C)O[C@@H]1CO2,·,-22,·,·
O=C(Nc1ccc2ccccc2c1)c1ccccc1Cl,·,-7,15,-44
CC(C)NC(=O)Nc1ccc2c(c1)C(=O)N([C@H](C)CO)C[C@@H](C)[C@@H](CN(C)Cc1ccc3c(c1)OCO3)OCCCC[C@H](C)O2,·,23,·,·
COc1ccc2c3c(n(C)c2c1)[C@@H](CO)N(C(=O)CC1CC1)CC31CCN(C(=O)C2CCC2)CC1,·,-5,·,·
COc1ccc2c3c([nH]c2c1)[C@H](CO)N(C(=O)C1CCOCC1)CC31CN(Cc2nccs2)C1,·,0,·,·
COc1ccc2c3c(n(C)c2c1)[C@@H](CO)N(CC1CCCC1)CC31CCN(C(=O)Nc2ccccc2)CC1,·,6,·,·
COc1ccc(-n2c(Cc3cccn3C)nnc2SCC(=O)Nc2cc(Cl)ccc2OC)cc1,-4,-4,62*,3
O=C(Nc1ccc2nccnc2c1)Nc1ccccc1Cl,6,-40,-12,-30
CCOc1ccc(OCc2ccc(C(=O)NC(C)C)o2)cc1,13,-22,-28,-8
O=C1N/C(=C/c2cccn2-c2ccc(F)cc2)C(=O)N1Cc1ccccc1F,-1,-13,75*,-27
CCCCN1CNC(=S)N(CCc2ccccc2)C1,2,-9,-2,9
Cc1ccc(-c2cc(=O)c3cc(F)ccc3[nH]2)cc1,2,-54,-10,-27
CCS(=O)(=O)Nc1ccc2c(c1)C(=O)N(C)[C@@H]1CC[C@@H](CC(=O)NCc3ccccc3F)O[C@@H]1CO2,·,-6,·,·
SMILES,HSP90 refold inh,LGR2 inh,TWEAK Fn14 block,TROY NFkB inh
Cc1ccccc1N1CCN(CC(=O)Nc2nc(C)c(C(=O)N(C)C)s2)CC1,1,6,3,-2
CC(C)Cc1nc(N2CCN(C(=O)c3ccco3)CC2)c(C#N)c2c1CCCC2,3,6,-12,53*
CN1C(=O)c2cc(NC(=O)c3ccc(F)c(F)c3)ccc2OC[C@H]2O[C@@H](CC(=O)N[C@@H]3CCN(Cc4ccccc4)C3)CC[C@@H]21,·,-13,·,·
N#CC1=C(N)NC(=S)C(C(N)=O)C1c1ccccc1F (stereo not drawn),-2,-20,18,-3
COc1cccc(/C=C(\C#N)c2nc3ccccc3[nH]2)c1OCC(=O)O,4,-50,99*,-8
O=C(O)c1ccc(N/N=C/c2cccc3cccnc23)cc1,8,-42,61*,-32
Cn1c(N=NC(=O)c2ccccc2)c(O)c2ccccc21,8,?,69*,39
CCCN(C)C[C@H]1OCc2cn(nn2)CCCC(=O)N([C@H](C)CO)C[C@H]1C,·,1,·,·
C[C@H](NC(=O)C[C@H]1C[C@@H]2c3cc(NC(=O)C4CCOCC4)ccc3O[C@@H]2[C@@H](CO)O1)c1ccccc1,·,-13,·,·
O=C(CSc1nnc2ccccn12)NC(=O)Cc1ccccc1,6,11,52*,0
C[C@H]1CN([C@@H](C)CO)C(=O)Cc2cc(NC(=O)Cc3cn(C)c4ccccc34)ccc2O[C@H]1CN(C)S(C)(=O)=O,·,4,·,·
OC(COc1ccc2cc(Br)ccc2c1)CN1CCCC1 (stereo not drawn),5,-28,51*,55*
CN(C)C(=O)CSc1cccc2cccnc12,-4,·,96*,6
CC(=NNc1ccc2ccccc2n1)c1ccccn1,·,104*,·,·
CCNc1nc(NCc2ccccc2)nc(Oc2ccc(=O)[nH]n2)n1,-1,·,6,-13
COc1ccc(N(CC(=O)NCCSCc2ccccc2C)S(=O)(=O)c2ccccc2)cc1,5,14,27,76*
CCNC(=O)OCCC12CC3CC(CC(C3)C1)C2,1,-15,-16,-21
COc1ccc(N(C(=O)c2ccco2)S(=O)(=O)c2cc(Cl)c(Cl)cc2Cl)cc1,10,·,25,54*
O=C(/C=C/c1cccc(C(F)(F)F)c1)Nc1cccc(C(F)(F)F)c1,-2,11,61*,51*
NNc1nc2cc3c(cc2s1)OCCO3,5,5,53*,30
O=C(COc1ccccc1)N1CCc2ccccc21,8,-53,-22,-58
C/C=C/c1ccc2c(c1)O[C@@H](CN(C)C(=O)C1CCCCC1)[C@@H](C)CN([C@@H](C)CO)S2(=O)=O,·,-12,·,·
CCn1c(SCC(=O)Nc2nc(-c3ccc(C)cc3)cs2)nnc1-c1ccccc1O,-2,·,47,50*
O=C(COc1ccc(C(=O)c2ccc(F)cc2)cc1)Nc1cccc(S(=O)(=O)N2CCOCC2)c1,·,11,57*,54*
COC(=O)c1sc(NC(=S)NC(=O)c2ccccc2)nc1C,-4,-21,7,52*
SMILES,HSP90 refold inh,LGR2 inh,TWEAK Fn14 block,TROY NFkB inh
C#CCOCCOCCOCCNc1nc(N2CCN(C(=O)CCCCCCCCCCNC(=O)Cn3cc(C[C@@H](C)O)nn3)CC2)nc(N2CCN(C(=O)CCCCCCCCCCNC(=O)[C@@H](CCSC)n3cc(CCO)nn3)CC2)n1,·,·,60*,-39
CCc1n[n+](CC(=O)c2ccccc2)c(N)s1,52*,81*,82*,58*
CCCCN(Cc1cc2cc(OC)ccc2[nH]c1=O)S(=O)(=O)c1ccc(C)cc1,2,16,52*,46
CCC(C)Nc1nc(CN2CCOCC2)nc2sc3c(c12)CCC3 (stereo not drawn),3,·,75*,·
CS(=O)(=O)N1CCc2cc(-c3csc(NC(=O)Cc4cccs4)n3)ccc21,-3,·,80*,19
C=C(C(=O)c1ccccc1)C(C)CC(=O)c1ccccc1 (stereo not drawn),1,11,63*,-19
